Results filed as inconclusive are left out. Active and inactive are the calls of the source. Unless noted, calls follow the shape of the dose curve; as a rule, active = well fitted curve in the direction sought with a large enough effect; inconclusive = small, poorly fitted or top-dose-only effect, or another doubt; inactive = no such curve, though single readings can be large; an effect the other way counts as inactive or inconclusive.
Legend:
[1] = qHTS for differential inhibitors of proliferation of Plasmodium falciparum line 7G8 (AID 1815);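 also: parasite growth measured after three days of incubation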; also: potency is read from the fitted curve at half-maximal effect
[2] = qHTS for differential inhibitors of proliferation of Plasmodium falciparum line GB4 (AID 1816); settings: Potency: Plasmodium falciparum GB4 proliferation inhibition;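 also: parasite growth measured after 72 h incubation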; also: potency is read from the fitted curve at half-maximal effect
[3] = qHTS for differential inhibitors of proliferation of Plasmodium falciparum line D10 (AID 1877);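 also: parasites grown with compound for 72 h before DNA staining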; also: potency is read from the fitted curve at half-maximal effect
[4] = qHTS for differential inhibitors of proliferation of Plasmodium falciparum line W2 (AID 1883); settings: Potency: Plasmodium falciparum W2 proliferation inhibition;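 also: parasites grown with compound for 72 h before lysis and staining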; also: potency is read from the fitted curve at half-maximal effect
[5] = qHTS for differential inhibitors of proliferation of Plasmodium falciparum line HB3 (AID 1886); settings: Potency: Plasmodium falciparum HB3 proliferation inhibition;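 also: parasites grown with compound for 72 h before SYBR Green readout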; also: potency is read from the fitted curve at half-maximal effect
[6] = qHTS for differential inhibitors of proliferation of Plasmodium falciparum line 3D7 (AID 1876); also: potency is read from the fitted curve at half-maximal effect
[7] = qHTS for differential inhibitors of proliferation of Plasmodium falciparum line Dd2 (AID 1882); settings: Potency: Plasmodium falciparum Dd2 proliferation inhibition; also: nearly all actives have a fitted effect of over 65% in size; also: potency is read from the fitted curve at half-maximal effect
Method in brief: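 SYBR Green DNA fluorescence (ex 485, em 535 nm) after overnight lysis quantifies parasite growth; compound exposure lasted 72 h at 37 C on infected red cells at 2.5% hematocrit, 0.3% parasitemia (final). Artemisinin 0.29 uM and vehicle wells define normalization.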

[8] = biological target: Ferritin light chain (Equus caballus) (UniProt P02791); assay: qHTS Validation Assay for Identification of Novel General Anesthetics (AID 2323); also: series mostly up to about 77 µM
Sequence of Ferritin light chain (Equus caballus) (P02791 2-175 limits assumed): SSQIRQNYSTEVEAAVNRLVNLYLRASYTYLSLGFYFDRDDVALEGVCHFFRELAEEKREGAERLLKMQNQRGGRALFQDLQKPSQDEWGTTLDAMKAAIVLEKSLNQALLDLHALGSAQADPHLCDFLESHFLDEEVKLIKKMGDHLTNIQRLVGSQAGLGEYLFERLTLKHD
Method in brief: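 Normalized fluorescence response, scaled between free 1-AMA and 1-AMA/apoferritin complex, fitted to a four-parameter Hill equation for concentration-effect values. Binding mix: 10 uM horse-spleen apoferritin, 50% saturated 1-AMA in PBS; read 380/535 nm after 10 min.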

[9] = biological target: ATP-dependent DNA helicase Q1 (Homo sapiens) (UniProt P46063); assay: qHTS Validation Assay for Inhibitors of RecQ-Like Dna Helicase 1 (RECQ1) (AID 2353)
Sequence of ATP-dependent DNA helicase Q1 (Homo sapiens) (P46063 whole entry, looked up): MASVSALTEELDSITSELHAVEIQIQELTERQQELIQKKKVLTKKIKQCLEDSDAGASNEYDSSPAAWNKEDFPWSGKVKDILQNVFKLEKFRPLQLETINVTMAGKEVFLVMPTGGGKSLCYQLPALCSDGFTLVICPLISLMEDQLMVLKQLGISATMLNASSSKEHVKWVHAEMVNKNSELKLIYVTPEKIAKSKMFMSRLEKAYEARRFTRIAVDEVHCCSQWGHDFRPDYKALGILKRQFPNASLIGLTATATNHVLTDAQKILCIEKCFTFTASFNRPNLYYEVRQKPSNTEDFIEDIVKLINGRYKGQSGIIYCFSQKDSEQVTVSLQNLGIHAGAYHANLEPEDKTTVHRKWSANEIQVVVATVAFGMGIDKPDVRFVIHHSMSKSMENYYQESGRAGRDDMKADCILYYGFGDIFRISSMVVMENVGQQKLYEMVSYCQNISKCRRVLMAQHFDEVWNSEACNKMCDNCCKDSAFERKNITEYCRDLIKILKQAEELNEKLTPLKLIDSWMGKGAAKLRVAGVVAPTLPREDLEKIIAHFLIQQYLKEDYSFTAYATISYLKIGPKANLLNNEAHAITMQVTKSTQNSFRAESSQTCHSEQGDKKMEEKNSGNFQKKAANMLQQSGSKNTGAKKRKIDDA
Method in brief: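 RECQ1T1 50 nM; forked duplex (20 bp + 30-nt ss tails) 200 nM, ATP 2 mM final; pH 8.0, 2 mM MgCl2, 2.5 ug/ml poly(dI-dC); 15 min compound preincubation; discontinuous kinetic read over 2 h at RT.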

[10] = High Content Imaging Cell-Based qHTS for Inhibitors of the mTORC1 Signaling Pathway in MEF Cells (AID 2667);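 also: Tsc2-/- p53-/- MEFs stably re-expressing wild-type Tsc2 exposed 24 h; series mostly up to about 38 µM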
Method in brief: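 Read-out is the share of phospho-rpS6-positive cells per well, from Hoechst-normalized Alexa-488 Ser235/236 staining imaged on IN Cell. Cells: WT Tsc2-expressing Tsc2-/-, p53-/- MEFs exposed to compound for 24 hrs.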

[11] = Cytometry Cell-Based qHTS for Inhibitors of the mTORC1 Signaling Pathway in MEF cells (AID 2668);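 also: Tsc2-/- p53-/- mouse embryonic fibroblasts stably re-expressing wild-type Tsc2; percent cells positive for phospho-rpS6 Ser235/236 relative to propidium iodide stain; series mostly up to about 38 µM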
Method in brief: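 In MEFs grown in DMEM + 10% FBS, a 24 hrs compound exposure preceded imaging of phospho-rpS6 Ser235/236 by laser-scanning cytometry.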

[12] = Validation screen for small molecules that induce DNA re-replication in MCF 10A normal breast cells (AID 463097); also: nearly all actives have a fitted effect of over 60% in size; also: potency is read from the fitted curve at half-maximal effect
Method in brief: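 Following 48 hr compound incubation (37 C, 5% CO2), MCF 10A cells receive Hoechst for 40 min at 37 C. Nuclei are then scanned (excitation 405 nm, emission 500-530 nm) for total fluorescence intensity.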

[13] = biological target: Ubiquitin carboxyl-terminal hydrolase 2 (Homo sapiens) (UniProt O75604); assay: qHTS Validation Assay for Inhibitors of Ubiquitin-specific Protease USP2a Using CHOP2 as the Reporter (AID 463106)
Sequence of Ubiquitin carboxyl-terminal hydrolase 2 (Homo sapiens) (O75604 whole entry, looked up): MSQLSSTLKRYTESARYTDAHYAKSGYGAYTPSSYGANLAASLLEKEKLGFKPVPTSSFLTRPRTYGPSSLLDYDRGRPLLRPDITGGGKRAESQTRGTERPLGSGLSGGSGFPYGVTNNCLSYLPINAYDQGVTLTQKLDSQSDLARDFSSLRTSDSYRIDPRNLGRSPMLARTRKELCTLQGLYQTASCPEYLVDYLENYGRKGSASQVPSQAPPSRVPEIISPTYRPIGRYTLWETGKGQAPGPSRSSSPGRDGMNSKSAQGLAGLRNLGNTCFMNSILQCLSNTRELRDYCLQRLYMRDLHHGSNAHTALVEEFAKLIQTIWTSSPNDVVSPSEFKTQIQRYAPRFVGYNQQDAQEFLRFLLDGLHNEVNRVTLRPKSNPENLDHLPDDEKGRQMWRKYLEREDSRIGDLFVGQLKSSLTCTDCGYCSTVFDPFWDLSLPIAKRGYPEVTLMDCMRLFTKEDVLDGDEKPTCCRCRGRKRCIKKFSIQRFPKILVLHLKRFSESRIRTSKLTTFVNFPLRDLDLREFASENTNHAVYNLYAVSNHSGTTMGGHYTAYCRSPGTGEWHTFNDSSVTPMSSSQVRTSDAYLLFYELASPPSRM
Method in brief: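 Fluorescence read-out at Ex 485nm/Em 531nm after 60min RT, following addition of 25nM Ub-CHOP2 plus 25nM reporter substrate to USP2 core (10nM) pretreated 30min with compound. Data normalized to NEM full inhibition; concentration-response curves fitted.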

[14] = biological target: DNA polymerase III PolC-type (Bacillus subtilis (strain 168)) (UniProt P13267); assay: qHTS Validation Assay for the Inhibitors of DNA Replication in Gram-Positive Bacteria (AID 485295);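 also: reconstituted holoenzyme with PolC plus beta clamp SSB and primase; PicoGreen fluorescence of double-stranded DNA made on primed circular M13 template; series mostly up to about 57 µM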
Sequence of DNA polymerase III PolC-type (Bacillus subtilis (strain 168)) (P13267 whole entry, looked up): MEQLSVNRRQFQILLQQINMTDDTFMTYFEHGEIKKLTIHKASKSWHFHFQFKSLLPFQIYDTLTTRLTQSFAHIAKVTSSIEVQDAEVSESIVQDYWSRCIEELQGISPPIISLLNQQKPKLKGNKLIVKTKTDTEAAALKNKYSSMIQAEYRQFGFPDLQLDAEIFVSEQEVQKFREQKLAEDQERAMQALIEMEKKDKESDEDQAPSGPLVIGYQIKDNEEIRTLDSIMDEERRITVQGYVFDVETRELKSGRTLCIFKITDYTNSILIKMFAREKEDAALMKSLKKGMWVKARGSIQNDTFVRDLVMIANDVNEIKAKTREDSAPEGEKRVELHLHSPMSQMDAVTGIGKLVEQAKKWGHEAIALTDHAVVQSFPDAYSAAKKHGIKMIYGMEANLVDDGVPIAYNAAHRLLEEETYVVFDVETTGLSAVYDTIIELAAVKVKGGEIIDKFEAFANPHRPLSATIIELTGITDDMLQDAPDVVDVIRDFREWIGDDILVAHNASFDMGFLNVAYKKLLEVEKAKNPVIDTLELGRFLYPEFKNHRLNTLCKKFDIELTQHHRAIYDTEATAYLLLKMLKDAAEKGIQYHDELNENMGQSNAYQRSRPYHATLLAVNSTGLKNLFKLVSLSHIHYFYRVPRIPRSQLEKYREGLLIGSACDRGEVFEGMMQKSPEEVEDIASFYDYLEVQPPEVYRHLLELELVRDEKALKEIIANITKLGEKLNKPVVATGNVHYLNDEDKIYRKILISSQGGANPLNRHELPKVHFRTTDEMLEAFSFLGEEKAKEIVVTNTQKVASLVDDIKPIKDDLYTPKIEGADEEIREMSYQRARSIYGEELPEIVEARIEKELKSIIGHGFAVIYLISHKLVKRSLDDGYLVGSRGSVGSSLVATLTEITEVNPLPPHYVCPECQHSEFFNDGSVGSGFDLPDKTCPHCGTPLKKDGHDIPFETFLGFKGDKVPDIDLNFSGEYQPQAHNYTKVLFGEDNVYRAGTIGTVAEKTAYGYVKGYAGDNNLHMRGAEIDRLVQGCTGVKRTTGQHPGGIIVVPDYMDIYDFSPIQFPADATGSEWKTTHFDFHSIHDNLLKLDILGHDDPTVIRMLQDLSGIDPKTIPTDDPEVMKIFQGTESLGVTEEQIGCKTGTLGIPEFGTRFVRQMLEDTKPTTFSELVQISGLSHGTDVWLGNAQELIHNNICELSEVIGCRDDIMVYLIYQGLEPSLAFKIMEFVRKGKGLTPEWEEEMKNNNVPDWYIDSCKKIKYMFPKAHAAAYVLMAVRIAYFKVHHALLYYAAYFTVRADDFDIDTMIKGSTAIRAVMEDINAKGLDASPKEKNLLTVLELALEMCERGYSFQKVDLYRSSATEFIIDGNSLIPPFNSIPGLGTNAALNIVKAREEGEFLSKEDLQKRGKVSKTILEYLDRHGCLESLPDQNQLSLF
Method in brief: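 Inhibition of DNA synthesis by the reconstituted PolC holoenzyme, monitored through PicoGreen staining of dsDNA formed from ssM13Gori, dNTPs and NTPs, with compound preincubation and room-temperature reaction.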

[15] = biological target: Endonuclease 4 (Escherichia coli (strain K12)) (UniProt P0A6C1); assay: Counterscreen for APE1 Inhibitors: qHTS Validation Assay for Inhibitors of Endonuclease IV (AID 1708)
Method in brief: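 Conditions: 2 nM enzyme, 50 nM TAMRA/BHQ-2 substrate, pH 7.5 Tris buffer with 2 mM MgCl2, RT. Compound preincubation 15 min; readout three fluorescence reads 60 s apart, third-minus-first.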

[16] = Validation screen for inhibitors of Lassa infection (AID 463096; calls by dose curve)
[17] = qHTS Validation Assay to Find Inhibitors of Chronic Active B-Cell Receptor Signaling (AID 485345; active = well fitted curve in the direction sought with a large enough effect in the main read-out, with a control signal flat, not every such curve was filed as active)
Method in brief: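 TMD8 ABC-DLBCL cells stably carrying doxycycline-inducible IkappaBalpha–green luciferase fusion plus unfused red luciferase; compounds 46 uM to 3 nM, 4 h at 37C with doxycycline. Corrected green/red luminescence ratio normalized to 10 uM MG-132 and basal cell wells; curves fitted.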

[18] = biological target: RecQ-like DNA helicase BLM (Homo sapiens) (UniProt P54132); assay: qHTS Validation Assay for Inhibitors of Bloom's syndrome helicase (BLM) (AID 2364)
Sequence of RecQ-like DNA helicase BLM (Homo sapiens) (P54132 whole entry, looked up): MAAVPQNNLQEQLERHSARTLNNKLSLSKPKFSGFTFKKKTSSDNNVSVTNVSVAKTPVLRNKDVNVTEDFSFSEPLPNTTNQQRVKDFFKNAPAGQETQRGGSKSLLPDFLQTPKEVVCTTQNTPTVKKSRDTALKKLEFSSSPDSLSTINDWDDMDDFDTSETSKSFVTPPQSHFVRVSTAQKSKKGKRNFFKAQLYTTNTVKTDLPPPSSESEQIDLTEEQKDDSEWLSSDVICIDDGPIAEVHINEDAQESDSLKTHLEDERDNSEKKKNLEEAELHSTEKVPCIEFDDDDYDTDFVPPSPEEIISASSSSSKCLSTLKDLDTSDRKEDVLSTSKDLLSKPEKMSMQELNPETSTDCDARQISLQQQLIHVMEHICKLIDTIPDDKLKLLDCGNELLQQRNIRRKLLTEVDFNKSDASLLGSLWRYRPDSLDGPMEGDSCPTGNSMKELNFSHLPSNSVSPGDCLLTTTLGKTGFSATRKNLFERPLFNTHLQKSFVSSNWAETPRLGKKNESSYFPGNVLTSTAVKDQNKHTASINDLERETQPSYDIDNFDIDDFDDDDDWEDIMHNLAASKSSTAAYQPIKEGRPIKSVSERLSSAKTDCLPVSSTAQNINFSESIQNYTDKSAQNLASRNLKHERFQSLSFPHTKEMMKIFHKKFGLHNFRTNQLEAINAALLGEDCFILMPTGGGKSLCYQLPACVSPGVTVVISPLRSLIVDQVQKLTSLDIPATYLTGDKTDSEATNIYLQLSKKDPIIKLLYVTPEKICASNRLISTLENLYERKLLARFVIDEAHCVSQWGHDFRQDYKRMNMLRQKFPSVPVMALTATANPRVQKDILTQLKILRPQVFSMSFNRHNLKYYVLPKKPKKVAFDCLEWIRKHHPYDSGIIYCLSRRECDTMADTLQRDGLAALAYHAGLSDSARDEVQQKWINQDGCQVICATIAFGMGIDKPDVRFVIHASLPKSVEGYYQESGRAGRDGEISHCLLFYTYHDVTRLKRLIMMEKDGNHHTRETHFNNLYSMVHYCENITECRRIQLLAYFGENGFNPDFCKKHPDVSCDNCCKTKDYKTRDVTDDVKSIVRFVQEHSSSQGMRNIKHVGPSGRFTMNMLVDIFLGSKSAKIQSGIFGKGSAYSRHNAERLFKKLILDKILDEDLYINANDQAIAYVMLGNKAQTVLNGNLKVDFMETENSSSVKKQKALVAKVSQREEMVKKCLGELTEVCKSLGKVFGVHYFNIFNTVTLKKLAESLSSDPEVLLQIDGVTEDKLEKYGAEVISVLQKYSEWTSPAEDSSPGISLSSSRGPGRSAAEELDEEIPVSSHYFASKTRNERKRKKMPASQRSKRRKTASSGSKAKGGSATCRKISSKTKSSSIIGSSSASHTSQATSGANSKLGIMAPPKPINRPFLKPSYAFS
Method in brief: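 50 nM BLM preincubated 15 min at room temperature with compound in pH 8.0 Tris buffer containing 2.5 ug/ml poly(dI-dC); started with 200 nM TAMRA/BHQ-2 forked duplex and 2 mM ATP (final). Unwinding read as TAMRA fluorescence increase, two reads 2 h apart.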

[19] = qHTS Assay for Modulators of Human Peripheral Myelin Protein 22 (PMP22) Expression/Activity (AID 1967; active = well fitted curve in the direction sought with a large enough effect in the signal ratio; the % refers to the signal ratio)
Method in brief: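 Engineered MSC80 cells, Pmp22-promoter green and EF-alpha red luciferase reporters; 24h compound treatment at 37 °C. Concentration-response fits on green, red and ratio signals, each overlap-corrected, with %Activity normalized to untreated wells.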

Measured: Potency

CN(C)CCC=C1c2ccccc2CCc2ccccc21
active: [1] 10 µM | [2] 7.94 µM | [3] 8.91 µM | [4] 3.16 µM | [5] 14.1 µM

CN1C[C@H](CNC(=O)OCc2ccccc2)C[C@@H]2c3cccc4c3c(cn4C)C[C@H]21
inactive: [8] | [9] | [10] | [11] | [13] | [14]
active: [1] 5.01 µM | [2] 7.08 µM | [6] 2.51 µM | [3] 11.2 µM | [7] 10 µM | [4] 3.98 µM | [5] 11.2 µM | [12] 15.8 µM

NCC(CC(=O)O)c1ccc(Cl)cc1 (stereo not given)
not listed: [18] | [19]
inactive: all other assays above

Nc1ccncc1
not listed: [19]
inactive: all other assays above

NCC1(CC(=O)O)CCCCC1
not listed: [13] | [18] | [19]
inactive: all other assays above

CC(=O)[C@H]1CC[C@H]2[C@@H]3CC[C@H]4C[C@H](O)CC[C@]4(C)[C@H]3C(=O)C[C@]12C
not listed: [4] | [15]
inactive: all other assays above

COc1cc2c(c(OC)c1OC)-c1ccc(OC)c(=O)cc1[C@@H](NC(C)=O)CC2
active: [1] 11.2 µM | [6] 10 µM | [4] 11.2 µM | [12] 0.0398 µM
inactive: [15] | [16]

O=c1[nH]cc(F)c(=O)[nH]1
inactive: [16]
active: [1] 7.08 µM | [2] 7.94 µM | [6] 4.47 µM | [3] 4.47 µM | [4] 7.94 µM | [5] 5.01 µM
